Values without a mark were called inactive. Activity calls are given as the source filed them. Calls come from the whole dose curve.
Assay: qHTS assay to identify small molecule agonists of the sonic hedgehog signaling (Shh) pathway (AID 1259368); note: nearly all actives have a fitted effect of over 15% in size;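 for activity change: NIH/3T3-derived 3T3Gli1-Luc cells carrying a stable Gli1-driven firefly luciferase reporter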
Conditions: NIH/3T3 Gli1-Luc reporter, luciferase, 24 h; series mostly up to 92.4 µM; activity change: at the top concentration
Excerpt: National Center for Advancing Translational Sciences [NCATS]
NIH Chemical Genomics Center [NCGC]
U.S. Environmental Protection Agency [EPA]
National Institutes of Environmental Health Sciences [NIEHS]
National Toxicology Program [NTP]
The sonic hedgehog (Shh) pathway is essential for normal embryonic development. Dysregulation of the Shh pathway can cause severe developmental defects in organs. Therefore chemicals that interfere with the pathway are potential developmental toxicants. A cell line designated 3T3Gli1-Luc (DMB/OARSA/CFSAN/FDA, Laurel, MD), a NIH/3T3 derived clone containing stably integrated Gli1-Luc reporter is used to detect chemical interference of the Shh pathway, by changes in the expression of the firefly Luc gene under the control of the Gli1 transcriptional response element. This cell line was used to screen Tox21 libraries for identifying and prioritizing the potential developmental toxicants that interfere Shh pathway.
3T3 Gli1-Luc cells were dispensed at 2,000 per well in 5uL of culture medium into white solid bottom 1536-well plates (Greiner Bio-One, Monroe, NC) using a Multidrop Combi (Thermo Scientific, Waltham, MA) dispenser. The assay plates were incubated at 37 C and 5% CO2 for 4hr, and then 23nL of compounds dissolved in DMSO and positive control were transferred using a Pintool station (Wako, San Diego, CA). The assay plates were incubated at 37C and 5% CO2 for 24hr. For luciferase read, 4uL of Amplite Luciferase reporter gene assay reagent (AAT Bioquest, Inc. Sunnyvale, CA) was added to each well of the assay plates using Flying Reagent Dispenser (FRD, Aurora Discovery, San Diego, CA) and incubated at room temperature for 30min. The luminescence signal was measured using a ViewLux plate reader (Perkin Elmer, Shelton, CT).
With `O=C(O)CN(CCN(CC(=O)O)CC(=O)O)CC(=O)O` the activity change was 0.474% [at 3.27 µM, stronger effect = higher value].
For `O=C(c1ccc(O)c(O)c1)c1ccc(O)cc1O`, the “activity change” value was -4.58%.
With `O=C(O)c1cc(O)c2ccccc2c1O` the “activity change” value was -11.4%.
In the case of `CCN(CC)C(=O)c1cc(S(=O)(=O)Cc2ccccc2)c(N2CCC(c3ccccc3)CC2)cc1N(CC)CCN(C)C`, the “activity change” value is reported as -15.1% [at 42.5 µM, stronger effect = higher value].
In the case of `CNC(=O)c1ccccc1Sc1ccc2c(/C=C/c3ccccn3)n[nH]c2c1`, the “activity change” value is reported as -2.28% [at 42.5 µM, stronger effect = higher value].
With `COC(=O)c1ccccc1C` the “activity change” value was -2.38%.
For `COC(=O)Nc1nc2ccc(C(=O)c3ccccc3)cc2[nH]1`, the “activity change” value was 3.47% [at 42.5 µM, stronger effect = higher value].
In the case of `CCCCCCCC`, the “activity change” value is reported as 0%.
For `COC(=O)c1ccccc1OC`, the “activity change” value was 0.572%.
In the case of `c1ccc(SSc2ccccc2)cc1`, the “activity change” value is reported as -0.101%.
For `C[C@H]1NCc2cc(-c3ccc4c(=O)c(C(=O)O)cn(C5CC5)c4c3OC(F)F)ccc21`, the activity change was -0.818% [at 18.9 µM, stronger effect = higher value].
For `CC(C)(C)c1csc(-c2cc3cc(OCc4ccccc4CC(=O)O)ccc3o2)n1`, the “activity change” value was 0.416%.
In the case of `CC(C)(C)NSc1nc2ccccc2s1`, the “activity change” value is reported as 8.21%.
For `Clc1ccnc(Cl)n1`, the “activity change” value was -3.58%.
With `COc1cc(S(=O)(=O)O)c(C)cc1N=Nc1c(O)ccc2cc(S(=O)(=O)O)ccc12` the “activity change” value was -4.91%.
In the case of `CCCCCCCCCCCCOC(=O)c1ccc(O)cc1`, the “activity change” value is reported as -4.57%.
In the case of `CCCCCc1ccc(Cl)cc1`, the “activity change” value is reported as -0.897%.
In the case of `Cc1c(F)c(N2CCNC(C)C2)cc2c1c(=O)c(C(=O)O)cn2C1CC1` (stereo not given), the “activity change” value is reported as -0.723% [at 42.5 µM, stronger effect = higher value].
For `CCOC(=O)NNc1ccc(N(CC)CC(C)O)nn1` (stereo not given), the “activity change” value was -1.16% [at 42.5 µM, stronger effect = higher value].
For `O=c1[nH]c(=O)n([C@H]2C[C@H](O)[C@@H](CO)O2)cc1F`, the “activity change” value was -0.71% [at 42.5 µM, stronger effect = higher value].
With `CC(C)=CCC1=C(O)c2ccccc2C(=O)C1=O` the “activity change” value was -0.003%.
For `CC1(C)[C@@H](O)CC[C@]2(C)[C@H]3C(=O)C=C4[C@@H]5C[C@@](C)(C(=O)O)CC[C@]5(C)CC[C@@]4(C)[C@]3(C)CC[C@@H]12`, the “activity change” value was -3.07%.
With `Nc1nc2c(ncn2COCCO)c(=O)[nH]1` the “activity change” value was -0.16% [at 42.5 µM, stronger effect = higher value].
In the case of `Cc1c(N)cccc1C(F)(F)F`, the “activity change” value is reported as 0.19% [at 42.5 µM, stronger effect = higher value].
For `CCOc1ccc2ccccc2c1C(=O)N[C@@H]1C(=O)N2[C@@H]1SC(C)(C)[C@@H]2C(=O)O`, the “activity change” value was 0.075% [at 42.5 µM, stronger effect = higher value].
For `COc1cc(/C=C/c2ccccc2)oc(=O)c1`, the Potency was 2.52 µM (active).
With `CCC(CC)C(C)CCOC(C)=O` (stereo not given) the “activity change” value was -0.875%.
In the case of `O=C(O)O`, the activity change is reported as 0.72% [at 8.39 µM, stronger effect = higher value].
With `C#C[C@]1(OC(C)=O)CC[C@H]2[C@@H]3CCC4=C/C(=N/O)CC[C@@H]4[C@H]3CC[C@@]21CC` the “activity change” value was 0.0052% [at 42.5 µM, stronger effect = higher value].
In the case of `COc1ccc(-c2coc3cc(O)ccc3c2=O)cc1`, the Potency is reported as 9.69 µM (active).
With `Cc1cc(C(C)(C)C)cc(C)c1CC1=NCCN1` the “activity change” value was 0.243% [at 42.5 µM, stronger effect = higher value].
For `Cc1ccc(C(C)C)cc2c(C)ccc1-2`, the “activity change” value was 0.2% [at 42.5 µM, stronger effect = higher value].
In the case of `CCCCN(CCCC)CC(O)c1cc(Cl)cc2c1-c1ccc(Cl)cc1/C2=C/c1ccc(Cl)cc1` (stereo not given), the “activity change” value is reported as -4.77% [at 42.5 µM, stronger effect = higher value].
In the case of `Nc1cc(Cl)c(O)c(Cl)c1`, the “activity change” value is reported as -12.1%.
With `COC(C)=O` the “activity change” value was -0.0086%.
With `Cc1cc(=O)oc2cc(O)cc(O)c12` the “activity change” value was -12.9%.
In the case of `Sc1nc2ccccc2s1`, the “activity change” value is reported as 11.3%.
In the case of `CCCCOC(=O)CO`, the “activity change” value is reported as -0.391%.
For `CCC(C)(CCC(C)C)C(=O)[O][Sn]([CH3])([CH3])[O]C(=O)C(C)(CC)CCC(C)C` (stereo not given), the “activity change” value was 0.263%.
In the case of `Cc1ccc(O)c(O)c1`, the “activity change” value is reported as -20.5%.

From PubChem BioAssay (Tox21)
% is set by controls: 0 for no effect and ±100 for the full control effect; potency is the fitted concentration of half-maximal effect.
